{"source": "PubChem BioAssay (NCI)", "note": "About 83,000 compounds went through this panel and 20% of them were active in at least one assay; those are over-represented in the sample as a whole.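 Each cell line was grown in a 96-well plate and treated with one concentration of compound for 48 hours. Values below 10 were considered active.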 Calls of active or inactive are those of the source.", "data": [{"tested_on": "HL-60(TB) leukemia", "test": "NCI-60 one-dose screen, 48 h (100 = growth as untreated, 0 = no growth, -100 = all killed)", "settings": "10 µM unless noted", "values": [{"smiles": "O=C(Nc1ccc(Nc2ccncc2)cc1)c1ccc([N+](=O)[O-])cc1", "growth": "-75.2% (active)"}, {"smiles": "CCCCCCCCc1ccc(CCC(N)(CO)CO)cc1", "growth": "-14.1% (active)"}, {"smiles": "Clc1nnc2c3ccccc3ccn12", "growth": "92.6% (inactive)"}, {"smiles": "Cc1ccc(C(=O)Nc2ccc(CN3CCN(C)CC3)c(C(F)(F)F)c2)cc1C#Cc1cncc2ncccc12", "growth": "-65.1% (active)"}, {"smiles": "CSc1nc(C)c(C(=O)CCN2CCN(c3ccccn3)CC2)s1", "growth": "102% (inactive)"}, {"smiles": "Clc1nc(Cl)c2ncn(-c3ccccc3)c2n1", "growth": "46.1% (inactive)"}, {"smiles": "COc1ccc(NC(=O)CSc2nnc(-c3cc(-c4ccc(S(N)(=O)=O)cc4)nc4ccccc34)n2-c2ccccc2)cc1", "growth": "65.1% (inactive)"}, {"smiles": "Cc1nc2c(=O)nc3s/c(=C\\c4ccco4)c(=O)n3c2nc1C", "growth": "98% (inactive)"}, {"smiles": "CSc1nc(N)c(N=Nc2ccc(S(=O)(=O)Nc3nnc(C)s3)cc2)c(=O)[nH]1", "growth": "90.4% (inactive)"}, {"smiles": "NCCNc1ccc2cc(-c3nc4ccccc4[nH]3)c(=O)oc2c1", "growth": "80.1% (inactive)"}, {"smiles": "Cc1cc(-c2nnc(/C=C/c3ccc4c(c3)OCO4)o2)n[nH]1", "growth": "10.6% (inactive)"}, {"smiles": "CC(=O)Nc1cc(C(c2ccccc2)c2ccccc2)cc(C(c2ccccc2)c2ccccc2)c1C", "growth": "53.1% (inactive)"}, {"smiles": "CN1CCN(CC(=O)Nc2cccc(-n3cc(-c4ccncc4)c(-c4ccc(Cl)c(O)c4)n3)c2)CC1", "growth": "5.27% (active)"}, {"smiles": "O=c1cc(-c2ccccc2)[nH]c(=S)[nH]1", "growth": "104% (inactive)"}, {"smiles": "Cc1ccc(C)c2c1C(O)(C#Cc1ccccc1)c1ccccc1C2(O)C#Cc1ccccc1", "note": "(stereo not given)", "growth": "35.6% (inactive)"}, {"smiles": "C/C=C(/C(=O)NC(N)=O)C(C)C", "growth": "91% (inactive)"}, {"smiles": "COc1nc2c(c(=O)[nH]1)C(c1ccc(Oc3ccnc4cc(Cl)ccc34)c(OC)c1)C=C(c1cc(OC)c(OC)c(OC)c1)N2", "note": "(stereo not given)", "growth": "97.9% (inactive)"}, {"smiles": "COc1ccc(/C=C2/CN(C(=O)c3ccccc3F)C/C(=C\\c3ccc(OC)cc3)C2=O)cc1", "growth": "51.4% (inactive)"}, {"smiles": "C=C1C(=O)O[C@H]2[C@H]1CC/C(COC(=O)NCc1ccc(Cn3c(=O)sn(CCCCl)c3=O)cc1)=C\\CC[C@@]1(C)O[C@@H]21", "growth": "-50.6% (active)"}, {"smiles": "CCOC(=O)c1ccc(NC(=O)CCCN(CC)CC)cc1", "growth": "100% (inactive)"}, {"smiles": "CCOC(=O)C1=C(CSC(=S)N(C2CCCCC2)C2CCCCC2)N(C)C(=O)NC1c1ccccc1", "note": "(stereo not given)", "growth": "15.3% (inactive)"}, {"smiles": "O=C(/C=C/c1cc([N+](=O)[O-])ccc1Cl)c1ccccc1", "growth": "61.7% (inactive)"}, {"smiles": "CNC(=O)c1cc(Oc2ccc(NC(=O)Nc3ccc(Cl)c(C(F)(F)F)c3)c(F)c2)ccn1", "growth": "-17.4% (active)"}, {"smiles": "O=C(COc1ccc(/C=C2\\COc3ccccc3C2=O)cc1)Nc1nccs1", "growth": "-11.4% (active)"}, {"smiles": "c1ccc(-c2cccc(-c3ccccn3)n2)nc1", "growth": "-16.9% (active)"}, {"smiles": "CC(O)C(N)=O", "note": "(stereo not given)", "growth": "117% (inactive)"}, {"smiles": "O=C1/C(=C/c2ccc(F)c(F)c2)CN(C(=O)C(Cl)Cl)C/C1=C\\c1ccc(F)c(F)c1", "growth": "-47.1% (active)"}, {"smiles": "COc1ccc(-c2cn(-c3ccc(Cl)cc3)c(=S)[nH]2)cc1OC", "growth": "56.1% (inactive)"}, {"smiles": "CC(C)NC(=O)OCC#CCOC(=O)NC(C)C", "growth": "95.7% (inactive)"}, {"smiles": "C/C(Cc1ccc(Cl)cc1)=C(\\c1ccc(OCCCN(C)C)cc1)c1ccc(OC(=O)Cc2ccccc2)cc1", "growth": "88.7% (inactive)"}, {"smiles": "Cn1cc(-c2noc(-c3cn(C)c4ncccc34)n2)c2cc(Cl)ccc21", "growth": "80.2% (inactive)"}, {"smiles": "N=C(N)c1ccc(-c2ccc(-c3cc(Cl)cc(Cl)c3)s2)s1", "growth": "-67.9% (active)"}, {"smiles": "Oc1ccccc1C=Nc1ccc(N2CCN(c3ccccc3)CC2)cc1", "growth": "54.6% (inactive)"}, {"smiles": "C(=C\\c1nccc2c1[nH]c1ccccc12)/c1ccccc1", "growth": "55.5% (inactive)"}, {"smiles": "Fc1cc2c(cc1Cl)N(c1ncnc3ccc(-c4cnc5cnccn45)cc13)CC2", "growth": "-7.92% (active)"}, {"smiles": "CCN1C(=O)N(CC)C2C1NN=c1s/c(=C\\c3cc4ccccc4[nH]3)c(=O)n12", "note": "(stereo not given)", "growth": "-62% (active)"}, {"smiles": "Nc1nc2ccccc2c2c(=O)c3cc(Cl)ccc3sc12", "growth": "103% (inactive)"}, {"smiles": "COc1ccc(Cl)cc1Nc1nc(C(F)(F)F)ccc1C(=O)NN", "growth": "23.3% (inactive)"}, {"smiles": "O=C(/C=C(O)/C=C/c1cccc2[nH]ccc12)/C=C/c1cccc2[nH]ccc12", "growth": "39.4% (inactive)"}, {"smiles": "COc1c(B(O)O)cc(C)cc1-c1nc2ccc3[nH]ncc3c2c2c1CCCC2", "growth": "13.3% (inactive)"}]}]}
